# Results: PubChem BioAssay (NCI)
# Compounds without any hit were thinned out: in the full panel of roughly 79,000, 15% have a hit. Values without a mark were called inactive. Active and inactive are the calls of the source. Cut-off read from the data, not from the text of the source: active = growth inhibition above about 70%; inactive = the rest.
# Assay: NCI Yeast Anticancer Drug Screen. Data for the wt1 strain (AID 149);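 note: 0% = growth of vehicle-treated wt1 cultures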
# Conditions: S. cerevisiae wt1 strain (SPY 50644) growth inhibition, active compounds read high
# Method: Growth inhibition of yeast strains with defined genetic alterations is measured as a screen for potential anti-cancer activity. Selected strains with alterations in DNA damage repair or cell cycle control were exposed to compounds and growth inhibition was measured relative to vehicle treated controls. The strain used in this assay is wt1
SMILES,growth inhibition (at 1.2 µM) [%],growth inhibition (at 3.7 µM) [%],growth inhibition (at 11.0 µM) [%],growth inhibition (at 33.0 µM),growth inhibition (at 100.0 µM)
Cc1ccc(N)c(S)c1,-23,-29,-19,75% (active),99% (active)
O=C1C2C=CC1C1C(=O)OC(=O)C21 (stereo not given),-50,-45,-45,-52%,-51%
COC(=O)c1ccc([N+](=O)[O-])c(O)c1,-12,-10,3,28%,98% (active)
OC(COc1cccc2ccccc12)CN1CCOCC1 (stereo not given),13,23,30,31%,30%
C(CCSC1=NCCN1)CSC1=NCCN1 (tested in a mixture with another compound),-3,9,41,99% (active),99% (active)
O=C(Nc1ccccc1)C(=O)C(C(=O)c1ccccc1)C(c1ccccc1)c1ccccc1 (stereo not given),3,5,4,10%,28%
CNC(=O)OCc1c(COC(=O)NC)c(-c2ccc(Cl)c(Cl)c2)n2c1CCC2,-53,-56,-48,71% (active),98% (active)
O=C(CCCN1CCC(O)(c2ccc(Cl)cc2)CC1)c1ccc(F)cc1,0,7,13,23%,14%
